ssDAF12 agonist – S. stercoralis DAF-12 nuclear receptor activators, primary screen, cell-based, luminescence, HEK293, GRIP1 co-expression, lit1-tk-luc. HEK293 ssDAF-12/GRIP1 lit1-tk-luc reporter; % of 3 µM dafachronic acid response. activation, % at 6.8 µM. 370,000 tested, 1% active. AID 652126, 2013;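 active means activation above the mean over all tested compounds plus 3 SD, cut at about 0.9% in these data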;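 further: 0% = DMSO-only wells and 100% = 3 µM delta7-dafachronic acid wells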
DAX1 inh-1 – DAX1 (NR0B1) inhibitors on StAR promoter, primary screen, cell-based, luminescence, SF-1 (NR5A1), full-length DAX-1; AID 652010, 2013; HEK293T StAR-luciferase reporter, SF-1/DAX-1 repression relief; inhibition, % at 6.8 µM; 370,000 tested, 1.1% active;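 active means inhibition above the mean over all tested compounds plus 3 SD, cut at about 3.6% in these data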;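 further: 0% = DAX-1 cells with DMSO and 100% = cells lacking DAX-1 with DMSO; higher inhibition means more luminescence from relief of DAX-1 repression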
hcDAF12 agonist – H. contortus DAF-12 nuclear receptor activators, primary screen, cell-based, luminescence, HEK293, lit1-tk-luc reporter. 370,000 tested, 1.4% active. HEK293 hcDAF-12 lit1-tk-luc reporter; 0% DMSO, 100% Δ7-dafachronic acid. activation, % at 6.8 µM;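 active means activation above the mean of all tested compounds plus 3 SD, cut at about 5.5% in these data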;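 further: 100% = response to 3 µM Δ7-dafachronic acid high control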
hgDAF12 agonist – H. glycines DAF-12 receptor agonists, primary screen, cell-based, luminescence, HEK293, GAL4 fusion, UAS-luciferase; Nuclear hormone receptor DAF-12 (Heterodera glycines), GAL4 fusion; HEK293 GAL4-hgDAF12 UAS-luciferase reporter, agonist luminescence; normalized to butyrate control; activation, % at 6.8 µM; 370,000 tested, 1.8% active; AID 687014, 2013;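 active means activation above a cutoff set at the mean of all screened compounds plus 3 SD, cut at about 10% in these data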;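 further: 0% = DMSO wells and 100% = sodium butyrate wells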
DAX1 inh-2 – DAX1 (NR0B1) inhibitors, primary screen, cell-based, HEK293, Gal4-DAX1, luciferase luminescence; inhibition, % at 6.75 µM; Nuclear receptor subfamily 0 group B member 1 (Homo sapiens), P51843; HEK293 Gal4-DAX1 luciferase reporter; AID 504766, 2011; 340,000 tested, 0.99% active;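 active means inhibition above the mean over all tested compounds plus 3 SD, cut at about 4.2% in these data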;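 further: 0% = DAX1-transfected cells with DMSO and 100% = empty-vector control cells with DMSO; inhibition shows as a rise in luminescence from relieved DAX1 repression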
DAX1 inh confirm – DAX1 (NR0B1) inhibitors relieving SF-1 repression, confirmation, cell-based, luminescence, HEK293T, full-length DAX-1, SF-1 activated StAR promoter. inhibition, % at 6.8 µM. shares compounds with DAX1 inh-1. 2,400 tested, 87% active. AID 652134, 2013. HEK293T StAR-promoter luciferase reporter, SF-1/DAX-1 repression;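 active means inhibition above the average of every tested compound plus 3 SD, cut at about 3.8% in these data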;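 further: 0% = DAX-1 cells with DMSO and 100% = no DAX-1 control cells with DMSO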
Target sequence (P51843 whole entry, looked up): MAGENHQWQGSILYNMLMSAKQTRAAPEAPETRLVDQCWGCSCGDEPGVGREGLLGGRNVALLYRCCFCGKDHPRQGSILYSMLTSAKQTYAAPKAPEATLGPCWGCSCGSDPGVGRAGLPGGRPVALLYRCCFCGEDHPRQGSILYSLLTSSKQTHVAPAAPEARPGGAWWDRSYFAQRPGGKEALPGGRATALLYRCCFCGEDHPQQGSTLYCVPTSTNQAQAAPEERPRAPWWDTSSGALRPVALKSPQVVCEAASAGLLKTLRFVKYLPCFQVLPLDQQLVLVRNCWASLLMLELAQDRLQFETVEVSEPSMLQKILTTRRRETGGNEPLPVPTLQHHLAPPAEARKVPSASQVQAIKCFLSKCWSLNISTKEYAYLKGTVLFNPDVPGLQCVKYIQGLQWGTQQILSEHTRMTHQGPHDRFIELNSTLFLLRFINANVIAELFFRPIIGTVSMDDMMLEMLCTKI
SF1 AF2mut Luc – StAR reporter signal changes without DAX1, counter-screen for DAX1 inhibitor project, cell-based, luminescence, AF-2 mutant SF-1, transactivation. shares compounds with DAX1 inh-1. HEK293 StAR-luciferase, SF-1 AF2 mutant. inhibition, % at 6.8 µM. 2,400 tested, 78% active. AID 652136, 2013;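 active means inhibition above the mean of all tested compounds plus 3 SD, cut at about 3% in these data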;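 further: 0% = DAX-1 transfected cells with DMSO and 100% = cells without DAX-1 with DMSO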
An asterisk follows results filed as active; nt = no result given. The list is not random: actives were taken first. Their share in the collection is about 4.1%.

SMILES	ssDAF12 agonist	DAX1 inh-1	hcDAF12 agonist	hgDAF12 agonist	DAX1 inh-2	DAX1 inh confirm	SF1 AF2mut Luc
Nc1cc(OCc2ccccc2)ccc1OCc1ccccc1	-0.1	4.7*	1.1	4.3	2.5	3.6*	4.5*
Clc1ccc(-c2nc3ccc(Br)cn3c2Cc2ccsc2)cc1	0.6	5.2*	2.5	7.8	nt	5.2*	2.1
O=C1CCCc2nc(N3CCN(C(=O)c4ccco4)CC3)ncc21	0.5	5.7*	1.8	5.3	2.3	5.9*	3.4*
COc1cccc(N=CNc2cccc(OC)c2)c1	0.3	4.7*	1.7	9.4	0.7	5.4*	3.4*
CC(C)(C)c1cc(NC(=O)c2cccs2)no1	0.7	11.3*	4.1	11.0*	-0.3	12.4*	7.2*
COC(=O)c1ccc(CSc2nnnn2C)o1	-0.8	0.0	-1.0	1.9	0.4	nt	nt
CCCNC(=O)c1noc2c1CCc1ccccc1-2	0.1	4.5*	1.7	8.4	0.5	2.2	3.0*
COc1ccc(-c2cc(=O)c3c(C)cc(O)cc3o2)cc1	1.8*	5.6*	6.5*	12.1*	1.9	13.3*	4.6*
Cc1cnc(NC(=O)Cc2ccc(Br)cc2)s1	-1.1	-0.1	-0.3	-1.6	0.0	nt	nt
CC1CCC(NC(=O)c2ccc(CNc3c(NC4CCCCC4)c(=O)c3=O)cc2)CC1 (stereo unspecified)	0.2	0.8	-0.3	5.1	0.0	nt	nt
O=C(NCCCN1CCCC1=O)C(=O)Nc1cccc(F)c1	-0.1	5.9*	1.3	10.1	0.2	7.5*	5.3*
O=C(Nc1nnc(C2CC2)s1)C1COc2ccccc2O1 (stereo unspecified)	-0.8	5.7*	3.0	12.0*	1.5	11.4*	5.5*
Cc1ccc(-n2ncc3c(N4CCCC(C)C4)ncnc32)c(C)c1 (stereo unspecified)	-0.1	4.8*	2.0	10.8*	1.8	7.2*	5.5*
CC(=O)Nc1ccccc1NC(=O)C/C(C)=N/NC(=O)c1ccccn1	0.4	4.6*	7.5*	10.3	0.7	2.4	3.4*
CC1Sc2ccc(C(=O)OCc3ccccc3Cl)cc2NC1=O (stereo unspecified)	-0.7	6.1*	2.2	6.5	1.6	7.3*	5.9*
CC(=O)Nc1ccc(NC(=S)NC(=O)C2CCCC2)cc1	-0.8	4.9*	0.1	3.8	0.9	1.8	0.3
CCn1cc(Cl)c(C(=O)Nc2cccc(C(F)(F)F)c2)n1	-1.2	0.1	1.2	3.0	0.2	nt	nt
COc1ccc(OCc2nc3ccccc3[nH]2)cc1	0.4	5.7*	2.2	10.1	1.6	13.1*	8.4*
COc1ccccc1C(=O)CSc1ccccn1	-0.3	1.4	0.4	7.3	3.3	nt	nt
COc1cc2c(c(OC)c1OC)-c1ccc(OC)c(=O)cc1C(NC(=O)c1ccccc1)CC2 (stereo unspecified)	-0.7	4.7*	0.6	-5.1	1.0	15.6*	-6.2
O=C(NC1=NCCS1)c1cccc(NC(=O)c2ccco2)c1	-0.6	-0.1	3.6	0.1	-0.6	nt	nt
CC(=O)Nc1cccc(C(=O)OCC(=O)c2ccccc2Cl)c1	-0.4	5.1*	4.5	9.8	2.8	7.3*	5.6*
CSc1cccc(NC(=O)c2sc3nc4n(c(=O)c3c2C)CCC4)c1	-1.1	5.1*	0.2	2.6	0.9	1.4	2.3
c1cc(-c2nnc3n2N=C(c2ccc4c(c2)OCO4)CS3)ccn1	-1.8	-2.6	-3.1	3.5	nt	nt	nt
CCC(C)CNC(=O)CN1C(=O)C2CCCCN2C(=O)c2ccccc21 (stereo unspecified)	-0.6	0.5	0.2	-1.9	nt	nt	nt
SMILES	ssDAF12 agonist	DAX1 inh-1	hcDAF12 agonist	hgDAF12 agonist	DAX1 inh-2	DAX1 inh confirm	SF1 AF2mut Luc
CC(=Nc1ccccc1)C1=C(O)C(Cc2cccc(F)c2)NC1=O (stereo unspecified)	0.4	6.0*	1.9	-1.0	1.4	24.7*	-5.0
COC(=O)[C@]12C[C@H](CC(=O)NCc3cccc(C(F)(F)F)c3)C(=O)N(Cc3ccco3)C1=C[C@H](COCc1ccccc1)O[C@@H]2C	-0.7	-1.4	-1.6	6.1	nt	nt	nt
Cc1ccc(S(=O)(=O)/N=C/N(C)C)cc1	-1.1	-0.5	0.7	-0.3	0.6	nt	nt
CCOC(=O)C1(Cc2ccccc2)CCN(Cc2ccc(C)cc2)CC1	-1.8	-0.1	0.9	-0.7	nt	nt	nt
COc1cccc(C(=O)/C=C/Nc2cccc(O)c2)c1	nt	nt	nt	nt	-3.1	nt	nt
COc1ccc(Nc2nc3ccccc3s2)cc1	0.4	5.5*	3.9	26.8*	4.3*	12.2*	7.3*
CN(C(=O)[C@@H](C1CC1)[C@@H](O)c1ccc2ccccc2c1)c1ccccc1	0.0	-1.5	0.8	2.1	nt	nt	nt
Cc1cccc(NC(=O)c2c(C)nc3ccccn23)c1	-1.0	1.2	-1.3	2.5	-1.3	nt	nt
O=C(c1cc(COc2c(F)cccc2F)on1)N1CCCCCC1	-0.5	4.8*	1.1	6.5	0.1	4.6*	3.0*
COc1ccc(C(=O)Nc2ccc(NC(=O)c3ccco3)cc2)cc1	-1.4	-0.3	-3.8	-2.3	0.5	nt	nt
COc1ccc(C(CNC(=O)c2ccc(C)c(S(=O)(=O)Nc3ccccc3OC)c2)N2CCCC2)cc1 (stereo unspecified)	-1.3	5.3*	1.5	3.3	0.9	6.2*	5.3*
CCCC(=O)Nc1ccc2oc(-c3ccncc3)nc2c1	-1.3	-0.1	0.0	-0.5	0.8	nt	nt
CC[N+](CC)(CC)CC(=O)Nc1ccc(SC(F)F)cc1	-1.4	-0.4	-0.7	-2.1	1.8	nt	nt
CCc1sc(C(=O)Nc2ccc3c(c2)OCO3)cc1C	0.1	7.6*	3.4	10.8*	0.3	9.3*	6.5*
Cn1ccc2c(-c3ccc(C(N)=O)cc3)cc3c(c21)C1CCC3O1 (stereo unspecified)	-1.1	4.6*	-0.3	-3.7	nt	1.0	-0.2

Screening data as filed in PubChem.
